PubChem BioAssay (NCI)
This is part of a sample that, as a whole, favours compounds with a hit. Of some 79,000 tested, about 15% had one in any assay. A number with no mark means an inactive call. The source made the active and inactive calls. No stated cut-off is given here; in the data, active means growth inhibition above about 70%; inactive means the rest.

Columns and labels:
[1] = NCI Yeast Anticancer Drug Screen. Data for the rad50 strain (AID 155);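 further: 0% = growth of vehicle-only cultures of the same strain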; details: S. cerevisiae rad50 strain growth inhibition, stronger effect = higher value
Summary of the method: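 Cells are treated with compound, grown, and their growth is then scored against vehicle-only cultures of the same repair-deficient yeast strain.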

[2] = NCI Yeast Anticancer Drug Screen. Data for the mec2-1 strain (AID 157); details: S. cerevisiae mec2-1 strain, stronger effect = higher value
Summary of the method: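 Using mec2-1 yeast: add compound, measure growth, express inhibition versus vehicle-treated cultures.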

[3] = NCI Yeast Anticancer Drug Screen. Data for the sgs1 mgt1 strain (AID 161);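 further: 0% = growth of cultures given vehicle only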; details: S. cerevisiae sgs1 mgt1 strain, stronger effect = higher value
Summary of the method: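 Growth of a repair-deficient yeast mutant was monitored after compound treatment and expressed as inhibition relative to vehicle-treated cultures.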

[4] = NCI Yeast Anticancer Drug Screen. Data for the cln2 rad14 strain (AID 165);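 further: 0% = growth equal to vehicle treated cultures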; details: S. cerevisiae cln2 rad14 strain, stronger effect = higher value
Summary of the method: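 Yeast strain cln2 rad14, bearing defects in cell cycle control and DNA repair, serves as the test system; values reflect growth inhibition compared with vehicle.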

[5] = NCI Yeast Anticancer Drug Screen. Data for the bub3 strain (AID 167); details: S. cerevisiae bub3 mutant strain, stronger effect = higher value
Summary of the method: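 Part of a panel of yeast mutants defective in DNA damage repair or cell cycle regulation. Each strain is grown with compound, and inhibition is calculated relative to solvent-treated cultures.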

[6] = NCI Yeast Anticancer Drug Screen. Data for the mlh1 rad18 strain (AID 175); details: S. cerevisiae mlh1 rad18 strain growth inhibition, stronger effect = higher value
Summary of the method: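 Steps: expose repair-defective yeast to compound; measure growth; express inhibition against vehicle-treated controls.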

[7] = at 5.0 µM (retest, dose inferred, filed as 0.5)
[8] = at 50.0 µM (retest, dose inferred, filed as 5.0)

Structure (SMILES)	growth inhibition [1, 7]	growth inhibition [1, 8]	growth inhibition ([1]; at 50.0 µM)	growth inhibition [2, 7]	growth inhibition [2, 8]	growth inhibition ([2]; at 50.0 µM)	growth inhibition [3, 7]	growth inhibition [3, 8]	growth inhibition ([3]; at 50.0 µM)	growth inhibition [4, 7] [%]	growth inhibition [4, 8]	growth inhibition ([4]; at 50.0 µM)	growth inhibition [5, 7]	growth inhibition [5, 8]	growth inhibition ([5]; at 50.0 µM)	growth inhibition [6, 7]	growth inhibition [6, 8]	growth inhibition ([6]; at 50.0 µM)
c1ccc(C2=NOC3(c4ccccc4)SC4CCCCC4CN23)cc1 (configuration not stated)	6%	97% (active)	90.3% (active)	-22%	98% (active)	93.7% (active)	10%	97% (active)	92.4% (active)	15	98% (active)	90.4% (active)	25%	97% (active)	90.2% (active)	8%	98% (active)	90.1% (active)
COc1cccc(C2c3cc4c(cc3OC(NNc3ccccc3)C2C)OCO4)c1OC (configuration not stated)	14%	94% (active)	73.2% (active)	3%	94% (active)	44.7%	9%	86% (active)	44%	11	90% (active)	27.1%	4%	94% (active)	34.2%	24%	93% (active)	56.4%
CCCCCCCCCCCCCCC(O)C[N+](C)(CCO)CCO (configuration not stated)	29%	98% (active)	86.6% (active)	22%	99% (active)	87.7% (active)	32%	99% (active)	88.8% (active)	10	98% (active)	88.3% (active)	28%	99% (active)	86% (active)	32%	98% (active)	88.9% (active)
N#CC1(C#N)C(C#N)(C#N)C12CCC2	4%	87% (active)	35.2%	6%	88% (active)	49.8%	6%	91% (active)	50.6%	0	65%	-2.45%	7%	96% (active)	70% (active)	2%	96% (active)	83.8% (active)
Cn1c(=NCCc2ccccc2)oc2ccc(Cl)cc21	-6%	17%	6.15%	-7%	9%	1.7%	-7%	29%	30.3%	-4	16%	73% (active)	4%	33%	18.6%	-3%	25%	18.6%
O=C1C2=C(CCCC2)C(=O)C(Cl)C1Cl (configuration not stated)	36%	98% (active)	97.8% (active)	32%	99% (active)	99.3% (active)	24%	99% (active)	99.5% (active)	9	99% (active)	99.1% (active)	56%	99% (active)	99.5% (active)	62%	99% (active)	99.5% (active)
Cc1c(-c2ccccc2)ccnc1/C=N/NS(=O)(=O)c1ccccc1	0%	-4%	42%	-1%	15%	22.9%	4%	38%	82% (active)	-3	-6%	35.3%	-8%	-3%	39.1%	-3%	28%	52.2%
CN(NC(=O)CC(=O)NN(C)C(=S)c1ccccc1)C(=S)c1ccccc1	76% (active)	84% (active)	68.5%	81% (active)	87% (active)	80% (active)	96% (active)	87% (active)	91.7% (active)	60	69%	73.8% (active)	54%	73% (active)	76% (active)	78% (active)	76% (active)	84.2% (active)
COc1ccc(C2c3cc4c(cc3OC(N3CCCC3)C2C)OCO4)c(OC)c1 (configuration not stated)	-3%	77% (active)	94.5% (active)	-5%	53%	94.2% (active)	1%	74% (active)	88.2% (active)	-4	68%	71% (active)	-6%	68%	87.8% (active)	-3%	82% (active)	93.5% (active)
COc1ccccc1C1(c2ccccc2OC)OC(=O)c2ccccc21	3%	14%	77.8% (active)	-1%	12%	60.6%	3%	-18%	80.3% (active)	1	22%	69%	-2%	17%	77.3% (active)	-6%	33%	76% (active)
CCN(CC)CCC(=O)/C=C/c1ccc(Cl)c(Cl)c1	10%	97% (active)	90% (active)	0%	99% (active)	93.1% (active)	16%	56%	92% (active)	14	97% (active)	90.4% (active)	10%	98% (active)	91.4% (active)	37%	98% (active)	89.3% (active)
CCSc1nc2ccc(N3C(=O)C=CC3=O)cc2s1	88% (active)	100% (active)	99.7% (active)	93% (active)	100% (active)	99.6% (active)	96% (active)	100% (active)	99.5% (active)	34	99% (active)	99.3% (active)	93% (active)	99% (active)	99.6% (active)	98% (active)	99% (active)	99.3% (active)
CN(C)C(=O)/C=C/c1c[nH]c(=O)[nH]c1=O	-146%	-149%	-5.65%	-47%	-49%	-2.3%	-63%	-68%	1.05%	-58	-64%	19.1%	-73%	-78%	-3.35%	-149%	-119%	2.75%
COc1ccc2c(Cc3ccc(Cl)cc3)cncc2c1O	5%	91% (active)	98.1% (active)	14%	97% (active)	99.2% (active)	15%	96% (active)	97.2% (active)	2	87% (active)	99% (active)	10%	93% (active)	99% (active)	21%	96% (active)	99.1% (active)
O=C1CSC(=S)N1Cc1ccccc1Cl	15%	93% (active)	98.9% (active)	6%	97% (active)	96.2% (active)	11%	98% (active)	97.9% (active)	2	81% (active)	97.3% (active)	-1%	94% (active)	95.2% (active)	11%	98% (active)	99% (active)
O=C(/C(=C\I)c1ccccc1)c1ccccc1	6%	6%	88.5% (active)	-15%	-15%	92.5% (active)	-8%	-8%	86.4% (active)	-6	-6%	89.9% (active)	-24%	-24%	90.2% (active)	-13%	-13%	86.7% (active)
Brc1ccc(CCNCCN2CCCCC2)cc1	19%	65%	50.9%	25%	68%	21%	24%	68%	63.2%	45	61%	37.6%	15%	57%	61.1%	25%	89% (active)	45%
Nc1ccc(O)c2ccccc12	19%	80% (active)	85.5% (active)	-4%	83% (active)	63.8%	7%	63%	68.3%	-10	8%	10.1%	7%	93% (active)	87.2% (active)	11%	90% (active)	91% (active)
CN(C)Cc1ccc2[nH]c3c(c2c1)CCCC3	4%	96% (active)	66.8%	11%	72% (active)	36.6%	2%	90% (active)	43.7%	0	72% (active)	21.2%	1%	85% (active)	45%	28%	93% (active)	65.1%
